Assay results: PubChem BioAssay AID720706 (Broad Institute, 2013)
The campaign covered roughly 350,000 compounds. About 5,500 (1.6%) were called active. The sample holds actives, similar compounds and a random draw of the others, so the mix is not that of the screen.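 The calls were made as follows: active = significant combined selectivity score with lowered wild-type GFP, culture density cut under 30%, mutant RFP and density less affected; inactive = any of these conditions unmet.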

Assay: GFP drop in mixed WT/humanized-ribosome E. coli culture – GFP/RFP fluorescence, OD600, single point, bacterial rRNA inhibitor project, primary screen (AID 720706)
Conditions: E. coli WT GFP vs humanized-ribosome RFP mutants, 24 h; GFP signal change (wild-type ribosome): stronger effect = lower value, DMSO median 0, no signal -100; OD600 change: measured here: OD600 growth, DMSO median 0, no signal -100; RFP signal change: measured here: RFP humanized mutant strains, DMSO median 0, no signal -100, concentration not given here

Structure (SMILES)	GFP signal change (wild-type ribosome)	OD600 change [%]	RFP signal change [%]
C[C@@H]1CN([C@@H](C)CO)C(=O)Cc2cc(NC(=O)Nc3ccc(C(F)(F)F)cc3)ccc2O[C@H]1CN(C)Cc1ccc(C(=O)O)cc1	-4.09% (inactive)	-39.2	-9.85
C[C@H](CO)N1C[C@H](C)[C@H](CN(C)C(=O)C2CCOCC2)Oc2ncc(C#Cc3ccccc3F)cc2C1=O	4.96% (inactive)	16.6	-0.455
O=C(NC1CCC1)[C@@H]1[C@@H](CO)[C@@H]2Cn3c(ccc(/C=C/c4ccccc4)c3=O)[C@@H]2N1Cc1ccncc1	-9.73% (inactive)	-7.87	7.36
O=C(C[C@@H]1CC[C@@H](NC(=O)C2CCOCC2)[C@H](CO)O1)NCC1CC1	0.615% (inactive)	0.519	-2.58
CC(C)NC(=O)Nc1ccc2c(c1)C(=O)N([C@@H](C)CO)C[C@@H](C)[C@H](CN(C)Cc1ccc(Cl)c(Cl)c1)O2	-11.4% (inactive)	-58.1	26
COc1cccc(C(=O)NNC(=O)/C=C/c2ccccc2)c1	6.18% (inactive)	10.2	3
C[C@@H](NC(=O)C[C@@H]1CC[C@H]2[C@@H](COC[C@@H](O)CN2C(=O)Nc2cccc(F)c2)O1)c1ccccc1	-11.5% (inactive)	-6.23	5.17
CC(C)NC(=O)N(C)C[C@H]1Oc2ncc(C#CC3(O)CCCC3)cc2C(=O)N([C@H](C)CO)C[C@@H]1C	2.98% (inactive)	9.89	0.31
COC(=O)C1=C(C)N(Cc2ccc(C(F)(F)F)cc2)C(=NCc2ccc(C(F)(F)F)cc2)NC1c1cccc(Cl)c1 (stereo not drawn)	-29.5% (active)	-8.48	10.4
CCC(O)C1CCN(Cc2cn(-c3ccc(OC)cc3)nc2-c2cccc(F)c2)CC1 (stereo not drawn)	-12.5% (inactive)	-11	3.52
CC(C)(C)[S@@](=O)N1Cc2cc(C(=O)O)nc(-c3cccc(-c4cccc(F)c4)c3)c2[C@H]1CCO	4.83% (inactive)	5.04	0.24
O=C(CN1CCCCC1)NC(=O)Nc1ccccc1F	20.5% (inactive)	19.5	2.38
COc1cccc(C(=O)c2cc3ccc(O)cc3oc2=O)c1	-30.5% (active)	-15	1.31
Cc1ccc(S(=O)(=O)N2CC(O)C[C@H]2C(=O)OCC(=O)Nc2ccc(N3CCOCC3)cc2)cc1C (stereo partly drawn)	4.3% (inactive)	7.03	2.94
COCC(=O)Nc1ccc2c(c1)[C@H]1C[C@H](CC(=O)NCc3ccccn3)O[C@H](CO)[C@H]1O2	-0.801% (inactive)	-4.21	-2.1
Cc1cccc(OCCC(=O)Nc2ccccc2C(N)=O)c1	-0.179% (inactive)	-10.5	0.55
O=C(O)c1ccc(NS(=O)(=O)c2cccc3nsnc23)cc1	12.3% (inactive)	9.27	0.548
CC(C)n1c(=S)[nH]c2cc(C(F)(F)F)ccc21	-0.904% (inactive)	-3.6	-3.06
CC(C)NC(=O)Nc1ccc2c(c1)C(=O)N([C@@H](C)CO)C[C@@H](C)[C@H](CN(C)C)OCCCC[C@H](C)O2	4.43% (inactive)	12.9	-2.38
S=C(NCc1ccco1)Nc1ccc2c(c1)OCCO2	9.78% (inactive)	8.22	-0.482
Cc1nn(C(C)(C)C)c(OC(=O)CC(C)C)c1S(=O)(=O)c1ccccc1	-21.5% (active)	-14.2	-1.55

Structure (SMILES)	GFP signal change (wild-type ribosome)	OD600 change [%]	RFP signal change [%]
O=C(c1ccccc1)N1CC(=O)N2[C@@H](CO)[C@H](c3ccc(C#CCC4CCCC4)cc3)[C@@H]2C1	-0.385% (inactive)	4.12	15.8
COc1ccc(-n2cnnc2SCC(=O)Nc2cccc(S(N)(=O)=O)c2)cc1	5.58% (inactive)	7.26	-1.5
Cc1ccc(OCCCC(=O)NC(C)c2ccccc2)c(C)c1 (stereo not drawn)	-20.1% (active)	-9.71	4.93
Cn1c(SCC(=O)c2cccs2)nnc1-c1ccco1	1.2% (inactive)	2.27	0.555
O=C(C[C@H]1C=C[C@H](NC(=O)CC2CC2)[C@@H](CO)O1)NCc1ccccc1	-2.86% (inactive)	-1.4	0.749
S=C(c1ccc(-c2ccccc2)o1)N1CCCCC1	-28.2% (active)	-14.7	-0.16
Cc1ccc(/C(N)=N/OC(=O)COc2ccc(Cl)c(C)c2)cc1	6.91% (inactive)	1.73	-7.27
C[C@H]1CN(C)C(=O)c2cccc(N(C)C)c2O[C@@H]1CN(C)C	-0.435% (inactive)	5.4	-1.5
O=C(OCC(=O)c1c[nH]c2ccccc12)c1cccc(O)c1	-42.8% (inactive)	-45.1	-14.1
Cc1cc(-c2ccc(C)c(S(=O)(=O)NCCCN(Cc3ccccc3)C(C)C)c2)on1	-6% (inactive)	-18.2	1.25
COc1ccc(NC(=O)Nc2ccc3c(c2)C(=O)N([C@H](C)CO)C[C@@H](C)[C@H](CN(C)C(=O)Cc2ccccc2)OCCCC[C@H](C)O3)cc1	-0.637% (inactive)	-0.596	2.91
Cc1cc(C(=O)COC(=O)C2CC2)c(C)n1-c1ccc(F)cc1	-25.1% (active)	-8.48	-5.46
C[C@H]1CN([C@@H](C)CO)C(=O)c2cc(NS(C)(=O)=O)ccc2O[C@@H]1CN(C)S(=O)(=O)c1ccc(Cl)cc1	2.05% (inactive)	0.615	0.846
C(=N\Nc1ccc2ccccc2n1)/c1ccc2c(c1)OCO2	-21.9% (active)	16.6	-0.634
O=C(NCc1nnc(SCC(=O)N2CCCCCC2)o1)c1ccc(F)cc1	3.73% (inactive)	9.68	2.77
CC(C)(C)OC(=O)N1CCC(C(=O)Nc2cccc(C(=O)NCCc3ccccc3)c2)CC1	2.29% (inactive)	6.05	0.0785
CCOC(=O)C(=Cc1ccccc1)C(=O)c1ccccc1	-45.9% (active)	-44.3	-8.34
O=S(=O)(NCC[C@H]1CC[C@@H](NS(=O)(=O)c2ccccc2Cl)[C@@H](CO)O1)c1ccc(Cl)cc1	-2.84% (inactive)	-5.01	0.345
O=C(Nc1ccccc1)N1CCCCN2[C@H](CO)[C@@H](c3ccc(-c4ccccc4F)cc3)[C@H]2C1	-59.5% (inactive)	-71.8	-17.2
O=C(c1ccncc1)N1CC(=O)N2[C@H](CO)[C@H](c3ccc(-c4ccccc4F)cc3)[C@@H]2C1	3.75% (inactive)	-1.79	-0.215
O=C(c1cnccn1)N1CC(=O)N2[C@H](C1)[C@@H](c1ccc(C3=CCCCC3)cc1)[C@@H]2CO	3.19% (inactive)	-21.9	1.94

Structure (SMILES)	GFP signal change (wild-type ribosome)	OD600 change [%]	RFP signal change [%]
C[C@H]1CN([C@@H](C)CO)C(=O)Cc2cc(NC(=O)Cc3ccccc3)ccc2O[C@H]1CN(C)S(=O)(=O)c1ccc(Cl)cc1	6.12% (inactive)	0.505	-2.09
COc1ccc(C(C)(O)c2nc(-c3ccc(C)c(C)c3)cs2)cc1 (stereo not drawn)	-26.3% (inactive)	-43.5	0.438
O=C1Nc2ccccc2NC(c2ccc3c(c2)OCO3)=C1N(Cc1ccc(F)cc1)C(=O)c1ccco1	-28.3% (active)	-22.6	8
Cc1ccccc1-n1nnnc1SCCCC(=O)c1ccc(F)cc1	-23.1% (active)	-14.2	-2.44
CC(CNC(=O)Cn1cnc2c(OCc3ccccc3)ncnc21)c1ccccc1 (stereo not drawn)	8.65% (inactive)	14.8	2.69
Cc1cccc(CNS(=O)(=O)c2ccc(-c3cnc(C4CC4)o3)cc2)c1	-28.7% (active)	-23	-6.22
S=C(Nc1ccc(Br)cc1Cl)N1CCC2(CC1)OCCO2	-18.4% (inactive)	-20.4	-6.29
O=[N+]([O-])c1cc2ccccc2nc1-c1ccccc1	11.2% (inactive)	-0.7	-0.455
C[C@H](CO)N1C[C@H](C)[C@H](CN(C)Cc2ccc(C(=O)Nc3ccccc3N)cc2)Oc2ccc(NC(=O)Nc3ccccc3)cc2CC1=O	-24.5% (inactive)	-22.3	1.58
N#Cc1ccc(-c2ccc(C3[C@@H]4CN(S(=O)(=O)c5cccc(Cl)c5)C[C@H]3N4)cc2)cc1 (stereo partly drawn)	-35.6% (inactive)	-51	-3.29
Cc1noc(C)c1S(=O)(=O)Nc1ccc2c(c1)CC(=O)N([C@@H](C)CO)C[C@H](C)[C@H](CN(C)C(=O)Nc1cccc3ccccc13)O2	-2.17% (inactive)	-1.79	1.2
COc1cccc(NC(=O)C2CCCN(c3ncnc4c3nc3n4CCCCC3)C2)c1 (stereo not drawn)	-27.7% (inactive)	-29.9	-2.84
C[C@@H]1CN([C@H](C)CO)C(=O)c2cc(NC(=O)C3CCCCC3)ccc2O[C@@H]1CN(C)CC1CCCCC1	0.0895% (inactive)	5.96	0.317
C[C@@H]1CN(C)C(=O)c2cccc(N(C)C)c2O[C@H]1CN(C)S(C)(=O)=O	0.02% (inactive)	-2.43	-4.17
CN1C(=O)c2cc(NC(=O)c3ccc(Cl)cc3)ccc2OC[C@H]2O[C@H](CC(=O)O)CC[C@H]21	1.69% (inactive)	1.68	-1.26
CCCNC(=O)N1[C@H](CO)[C@H]2c3ccccc3N(C(=O)Nc3cccc(Cl)c3)C[C@H]21	-57.4% (inactive)	-71.6	-12.8
C[C@@H]1CN([C@@H](C)CO)S(=O)(=O)c2ccc(Br)cc2O[C@@H]1CN(C)C(=O)C1CCCCC1	-5.25% (inactive)	-9.29	0.015
CC(C)CNS(=O)(=O)c1ccc(CCC(=O)NCc2ccc(Cl)cc2)cc1	10.8% (inactive)	11.2	-2.51
COc1ccccc1NC(=S)N1CCN(C(c2ccccc2)c2ccccc2)CC1	5.66% (inactive)	0.74	-6.29
